# rRNA inh HTS: inhibits bacterial ribosomal RNA function over humanized ribosomes; E. coli WT GFP vs humanized-ribosome RFP mutants, fluorescence, 24 h; stronger effect = lower value; DMSO median 0, no signal -100; GFP signal change (wild-type ribosome), % (concentration not given with the values); actives 1.6% (n = 350,000);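 active means significant combined selectivity score with lowered wild-type GFP, culture density cut under 30%, mutant RFP and density less affected; inactive means any of these conditions unmet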
# RAD52 anneal inh: blocks human RAD52 DNA annealing; P43351; recombinant RAD52 DNA annealing, FRET fluorescence; inhibition, % at 18.7 µM; actives 0.46% (n = 360,000); AID 651710;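 active means every replicate showing at least 50% inhibition; inconclusive means mean inhibition at least 50% but not in every replicate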
# Target sequence (P43351 whole entry, looked up): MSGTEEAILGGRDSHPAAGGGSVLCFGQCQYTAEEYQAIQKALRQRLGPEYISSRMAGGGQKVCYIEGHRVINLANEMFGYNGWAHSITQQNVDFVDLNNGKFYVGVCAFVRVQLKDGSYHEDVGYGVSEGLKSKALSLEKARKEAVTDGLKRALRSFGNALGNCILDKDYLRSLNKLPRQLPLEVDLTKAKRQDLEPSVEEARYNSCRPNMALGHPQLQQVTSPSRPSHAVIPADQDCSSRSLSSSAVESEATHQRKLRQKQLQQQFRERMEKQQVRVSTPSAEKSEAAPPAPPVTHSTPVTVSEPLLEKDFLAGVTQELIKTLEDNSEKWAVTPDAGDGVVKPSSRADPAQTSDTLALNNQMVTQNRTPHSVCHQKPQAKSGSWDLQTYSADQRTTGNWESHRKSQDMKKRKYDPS
# NSD2 inh: inhibitors of human histone methyltransferase NSD2; O96028; NSD2 peptide methylation, AlphaScreen, 120 min; actives 0.54% (n = 310,000); AID 743445; inhibition, % at 12.5 µM; in the data active means inhibition above about 50%
# Casp6 inh: inhibitors of human caspase-6; P55212; purified caspase-6, Z-VEID-R110 cleavage fluorescence; inhibition, % at 12.5 µM; actives 0.53% (n = 350,000);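 active means mean inhibition across replicates at least about 35%, with every replicate also reaching that limit, limit read from the data; inconclusive means only one of the two criteria met; inactive means neither criterion met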;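 further: 0% = median of neutral control wells and 100% = no fluorescence left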
# MLL AF4-AF9 inh: blocks AF4 peptide binding to human AF9; P42568; AlphaScreen, biotin-AF4 peptide binding to FLAG-AF9; inhibition, % at 10 µM; actives 0.47% (n = 350,000);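 active means every replicate reaching a set inhibition limit, whatever the replicate mean, cut at about 25% in these data; inconclusive means mean inhibition reaches that limit but some replicates miss it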;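 further: 0% = plate neutral control median and 100% = total signal loss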
# RAD52 DNA ctr: counter-screen for RAD52 inhibitors: DNA binding compounds; Salmon sperm DNA/acridine orange FP displacement; AC50, µM; AID 652128; actives 8% (n = 1,000); shares compounds with RAD52 anneal inh;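 active means fitted half-maximal concentration for signal loss at or below twice the highest dose tested, in every separate run, actives reach about 64 µM in these data; inconclusive means runs disagree, or flat partial signal loss, or poor fit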
# Numbers without * were called inactive; i = inactive; ? = inconclusive; . = not tested or not shown. Hits are enriched below; roughly 2.5% of the tested compounds scored in any of these assays.
SMILES,rRNA inh HTS,RAD52 anneal inh,NSD2 inh,Casp6 inh,MLL AF4-AF9 inh,RAD52 DNA ctr
C/C=C/c1ccc([C@H]2[C@H]3CN(S(=O)(=O)c4cccc(F)c4)CC(=O)N3[C@H]2CO)cc1,2.3,-14.6,.,0.2,1.9,.
CN(C)CC/C=C1\c2cc(F)ccc2CSc2ccccc21,.,.,14.5,.,.,.
CCN(CC)CCCNC(=O)c1ccc2c3n(nc2c1)-c1ccc(Cl)cc1CO3,13.6,64.8*,.,-1.4,9.9,i
Cc1cccc(-c2ccc3[nH]c4c(c3c2)CCN2C[C@H]3[C@H](C)ON(C)[C@H]3C[C@@H]42)c1,2.8,59.7*,.,-9.6,39.2*,i
Cc1cc([N+](=O)[O-])nn1CC(=O)N/N=C/c1ccccc1F,4.4,-14.0,10.5,0.4,.,.
COCCOC(=O)C1=C(C)NC(=O)NC1c1ccco1 (centres undefined),17.2,-19.3,3.4,14.3,-2.5,.
O=C(NCCN1CCCC1)c1ccc2c(c1)N(Cc1cccc(Cl)c1)C(=O)c1ccccc1S2(=O)=O,7.7,-10.6,24.2,-8.0,11.0,.
CCN(Cc1ccncc1)Cc1ccc(OC)cc1OC,5.4,99.0*,9.9,13.6,0.1,i
CCCN1C(=O)C(NC(C)=O)c2ccccc21 (centres undefined),.,.,-2.1,.,.,.
CCC(=O)N(C)C[C@@H]1Oc2cc(-c3ccccc3OC)ccc2S(=O)(=O)N([C@@H](C)CO)C[C@H]1C,1.9,-4.9,.,-3.5,0.7,.
COCC(=O)Nc1ccc2c(c1)C(=O)N(C)C[C@@H](OC)[C@@H](C)CN(C(=O)c1ccccc1F)[C@@H](C)CO2,1.5,-11.3,.,0.1,1.1,.
COc1ccc(-c2nc(C(=O)NCCCN3CCOCC3)cc3c2[nH]c2ccccc23)cc1OC,.,82.9*,.,0.8,8.8,i
CCOC(=O)c1c(C)nc(C)c(C(=O)OCC)c1-c1cccnc1,3.9,8.0,4.0,-2.4,-2.5,.
COc1ccc2sc3cccc(NCCN(C)C)c3c(=O)c2c1,-6.4,58.3*,40.9,11.0,19.3,38.5µM*
Cc1cccc(OCC(=O)Nc2ccc3c(c2)nc(CN2CCCCC2)n3C)c1,-0.2,66.7*,0.0,-13.9,-8.9,i
CC(=O)N(C)C[C@@H]1Oc2cc(C3=CCCCC3)ccc2S(=O)(=O)N([C@H](C)CO)C[C@@H]1C,-2.1,.,.,.,.,.
Cc1cc(C)c2nc3nc(C)c(C)cc3c(N)c2c1,-9.3,91.1*,2.4,-34.4,0.7,61.8µM*
COc1ccc(NC(=O)Nc2ccc3c(c2)C(=O)N([C@H](C)CO)C[C@H](C)[C@@H](CN(C)S(=O)(=O)c2ccc(F)cc2)OCCCC[C@H](C)O3)cc1,-3.8,-11.3,.,0.7,-0.9,.
Cc1cc(N/N=C/c2ccccc2O)c2ccccc2n1,-50.9,102.1*,10.6,-10.1,?,i
CCN(CC)CCOC(=O)c1ccc(N)cc1,.,88.4*,.,.,-3.0,i
CCN1CCc2c(sc(NC(=O)c3cc4ccccc4cc3OC)c2C(N)=O)C1,0.2,75.7*,1.0,-2.2,11.1,i
COc1ccc2cc3[n+](cc2c1OC)CCc1cc2c(cc1-3)OCO2,44.4,75.4*,.,13.0,-1.4,i
CCC(=O)N1CC2(C1)CN(C(=O)Nc1ccccc1F)[C@H](CO)c1c2c2ccc(OC)cc2n1C,0.0,-10.8,.,5.4,2.4,.
C[C@]12CC[C@H](O)CC1=CCC1C2CC[C@@]2(C)C1CC[C@@H]2NC(=O)[C@@H](N)Cc1cnc[nH]1 (some centres undefined),3.3,79.9*,0.7,0.6,1.5,i
C[C@@H]1CNCCN1c1ccc(N2CCS(=O)(=O)CC2)c(C#N)c1,8.6,55.3*,.,-1.7,.,i
COc1cc2c[n+](C)c3c4ccccc4ccc3c2cc1OC,.,104.4*,15.2,-20.1,-1.8,?
O=C(Nc1ccc(F)cc1)N1CC(=O)N2[C@H](CO)[C@H](c3ccc(-c4ccc(F)cc4)cc3)[C@H]2C1,-41.6,7.9,.,-2.4,3.0,.
COc1ccc2oc3cc(NCCN(C)C)ccc3c(=O)c2c1,11.6,79.1*,-11.3,-6.4,-6.2,i
CC(=O)N(C)C[C@H]1Oc2ccc(N)cc2CC(=O)N(C)C[C@@H]1C,-0.1,.,.,.,.,.
O=C(C[C@@H]1CC[C@H](NC(=O)C2CC2)[C@@H](CO)O1)NC1CCC1,3.2,-1.8,.,1.4,-2.1,.
